The record followed here is the supplement of paper PMC10849652.

About 7,900 targets were measured; listed, in parts, are those with a hit and a random draw of the rest. About 0.6% of all pairs of compound and target were hits. Unmarked numbers belong to inactive results.

Chain of UniProt Q9NP80 (Q9NP80 whole entry, looked up): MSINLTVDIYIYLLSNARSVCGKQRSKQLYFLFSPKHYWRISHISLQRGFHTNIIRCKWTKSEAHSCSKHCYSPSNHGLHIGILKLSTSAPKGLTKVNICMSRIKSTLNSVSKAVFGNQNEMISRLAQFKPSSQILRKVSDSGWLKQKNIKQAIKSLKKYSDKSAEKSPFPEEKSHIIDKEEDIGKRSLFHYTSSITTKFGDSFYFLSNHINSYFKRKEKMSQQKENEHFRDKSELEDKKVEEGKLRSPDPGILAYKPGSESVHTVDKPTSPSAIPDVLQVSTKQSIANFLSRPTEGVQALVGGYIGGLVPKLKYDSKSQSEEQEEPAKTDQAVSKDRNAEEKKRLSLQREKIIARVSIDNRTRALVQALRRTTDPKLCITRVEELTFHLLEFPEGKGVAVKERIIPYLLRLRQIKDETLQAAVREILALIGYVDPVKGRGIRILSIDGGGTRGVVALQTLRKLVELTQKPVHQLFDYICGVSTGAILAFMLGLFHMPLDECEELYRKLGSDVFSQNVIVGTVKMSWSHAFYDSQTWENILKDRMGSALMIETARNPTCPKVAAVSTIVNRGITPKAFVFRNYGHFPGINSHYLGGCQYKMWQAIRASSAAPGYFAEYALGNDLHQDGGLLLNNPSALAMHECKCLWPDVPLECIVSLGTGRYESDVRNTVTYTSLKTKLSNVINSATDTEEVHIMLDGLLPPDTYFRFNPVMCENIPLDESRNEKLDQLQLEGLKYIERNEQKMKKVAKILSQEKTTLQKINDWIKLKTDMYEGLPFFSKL
Chain of UniProt P06737 (P06737 whole entry, looked up): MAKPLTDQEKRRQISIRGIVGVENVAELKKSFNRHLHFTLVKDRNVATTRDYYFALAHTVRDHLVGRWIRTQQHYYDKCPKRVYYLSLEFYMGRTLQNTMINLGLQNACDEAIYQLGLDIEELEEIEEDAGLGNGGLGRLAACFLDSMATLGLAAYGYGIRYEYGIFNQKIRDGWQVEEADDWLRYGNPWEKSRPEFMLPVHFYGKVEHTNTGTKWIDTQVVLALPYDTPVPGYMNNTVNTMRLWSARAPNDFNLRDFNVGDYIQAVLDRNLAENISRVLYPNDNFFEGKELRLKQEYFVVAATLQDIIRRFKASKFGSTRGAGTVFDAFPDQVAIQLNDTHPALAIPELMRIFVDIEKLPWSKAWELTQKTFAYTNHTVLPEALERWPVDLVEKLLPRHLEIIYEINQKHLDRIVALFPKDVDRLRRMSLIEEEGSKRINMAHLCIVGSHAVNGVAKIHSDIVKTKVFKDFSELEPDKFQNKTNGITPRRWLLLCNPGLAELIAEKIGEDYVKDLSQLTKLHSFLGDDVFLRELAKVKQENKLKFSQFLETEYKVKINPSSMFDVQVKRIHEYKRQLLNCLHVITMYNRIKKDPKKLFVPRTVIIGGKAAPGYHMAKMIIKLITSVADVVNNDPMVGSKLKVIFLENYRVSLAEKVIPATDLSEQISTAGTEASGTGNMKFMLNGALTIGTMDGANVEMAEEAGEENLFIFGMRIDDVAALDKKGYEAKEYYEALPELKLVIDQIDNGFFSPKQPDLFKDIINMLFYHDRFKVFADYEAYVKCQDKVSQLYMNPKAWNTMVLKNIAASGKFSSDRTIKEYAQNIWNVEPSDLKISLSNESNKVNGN
Chain of UniProt O95602 (O95602 whole entry, looked up): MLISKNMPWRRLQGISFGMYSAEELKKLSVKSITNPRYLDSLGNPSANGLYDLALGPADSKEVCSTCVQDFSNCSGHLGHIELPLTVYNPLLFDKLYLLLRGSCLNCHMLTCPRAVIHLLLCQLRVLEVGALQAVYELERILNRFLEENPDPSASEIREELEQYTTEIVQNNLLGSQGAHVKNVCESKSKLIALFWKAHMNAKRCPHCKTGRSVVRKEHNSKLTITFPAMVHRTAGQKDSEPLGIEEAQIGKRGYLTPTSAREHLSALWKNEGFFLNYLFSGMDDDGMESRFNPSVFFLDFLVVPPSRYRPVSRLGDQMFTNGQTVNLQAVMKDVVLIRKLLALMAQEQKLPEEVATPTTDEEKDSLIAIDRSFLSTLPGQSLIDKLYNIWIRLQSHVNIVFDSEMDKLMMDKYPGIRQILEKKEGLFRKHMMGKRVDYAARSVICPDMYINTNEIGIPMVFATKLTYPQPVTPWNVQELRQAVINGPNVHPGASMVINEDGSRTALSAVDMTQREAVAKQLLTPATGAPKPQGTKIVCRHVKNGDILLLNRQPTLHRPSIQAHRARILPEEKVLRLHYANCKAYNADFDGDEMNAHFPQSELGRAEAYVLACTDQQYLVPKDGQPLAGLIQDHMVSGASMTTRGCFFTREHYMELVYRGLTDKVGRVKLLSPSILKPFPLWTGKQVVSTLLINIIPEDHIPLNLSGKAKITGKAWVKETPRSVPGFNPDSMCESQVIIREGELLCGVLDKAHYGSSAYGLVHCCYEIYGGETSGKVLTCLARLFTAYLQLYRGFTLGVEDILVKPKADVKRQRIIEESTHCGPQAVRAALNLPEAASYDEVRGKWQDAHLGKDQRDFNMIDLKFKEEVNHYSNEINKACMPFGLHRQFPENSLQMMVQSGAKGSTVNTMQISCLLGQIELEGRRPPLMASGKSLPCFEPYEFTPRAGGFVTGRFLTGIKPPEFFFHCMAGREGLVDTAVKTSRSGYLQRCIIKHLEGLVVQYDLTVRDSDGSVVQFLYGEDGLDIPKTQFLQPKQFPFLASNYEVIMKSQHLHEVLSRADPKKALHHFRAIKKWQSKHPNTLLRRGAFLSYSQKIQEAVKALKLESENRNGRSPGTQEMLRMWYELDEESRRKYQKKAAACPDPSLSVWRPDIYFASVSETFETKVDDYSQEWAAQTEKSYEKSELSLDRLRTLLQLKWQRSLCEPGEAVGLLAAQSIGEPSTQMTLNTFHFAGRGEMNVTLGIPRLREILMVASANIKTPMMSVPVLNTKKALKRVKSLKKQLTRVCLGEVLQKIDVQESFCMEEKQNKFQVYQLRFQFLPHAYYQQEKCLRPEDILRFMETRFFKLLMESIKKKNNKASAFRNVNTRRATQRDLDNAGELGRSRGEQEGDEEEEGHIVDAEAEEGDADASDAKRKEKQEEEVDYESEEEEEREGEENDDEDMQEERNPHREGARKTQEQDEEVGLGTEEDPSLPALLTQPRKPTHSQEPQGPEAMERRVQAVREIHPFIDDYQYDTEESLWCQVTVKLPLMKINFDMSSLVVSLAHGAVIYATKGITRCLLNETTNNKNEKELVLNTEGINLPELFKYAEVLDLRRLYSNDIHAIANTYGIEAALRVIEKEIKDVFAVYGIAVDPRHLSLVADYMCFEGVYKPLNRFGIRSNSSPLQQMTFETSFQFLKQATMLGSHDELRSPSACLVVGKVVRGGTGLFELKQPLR
Chain of UniProt Q01970 (Q01970 whole entry, looked up): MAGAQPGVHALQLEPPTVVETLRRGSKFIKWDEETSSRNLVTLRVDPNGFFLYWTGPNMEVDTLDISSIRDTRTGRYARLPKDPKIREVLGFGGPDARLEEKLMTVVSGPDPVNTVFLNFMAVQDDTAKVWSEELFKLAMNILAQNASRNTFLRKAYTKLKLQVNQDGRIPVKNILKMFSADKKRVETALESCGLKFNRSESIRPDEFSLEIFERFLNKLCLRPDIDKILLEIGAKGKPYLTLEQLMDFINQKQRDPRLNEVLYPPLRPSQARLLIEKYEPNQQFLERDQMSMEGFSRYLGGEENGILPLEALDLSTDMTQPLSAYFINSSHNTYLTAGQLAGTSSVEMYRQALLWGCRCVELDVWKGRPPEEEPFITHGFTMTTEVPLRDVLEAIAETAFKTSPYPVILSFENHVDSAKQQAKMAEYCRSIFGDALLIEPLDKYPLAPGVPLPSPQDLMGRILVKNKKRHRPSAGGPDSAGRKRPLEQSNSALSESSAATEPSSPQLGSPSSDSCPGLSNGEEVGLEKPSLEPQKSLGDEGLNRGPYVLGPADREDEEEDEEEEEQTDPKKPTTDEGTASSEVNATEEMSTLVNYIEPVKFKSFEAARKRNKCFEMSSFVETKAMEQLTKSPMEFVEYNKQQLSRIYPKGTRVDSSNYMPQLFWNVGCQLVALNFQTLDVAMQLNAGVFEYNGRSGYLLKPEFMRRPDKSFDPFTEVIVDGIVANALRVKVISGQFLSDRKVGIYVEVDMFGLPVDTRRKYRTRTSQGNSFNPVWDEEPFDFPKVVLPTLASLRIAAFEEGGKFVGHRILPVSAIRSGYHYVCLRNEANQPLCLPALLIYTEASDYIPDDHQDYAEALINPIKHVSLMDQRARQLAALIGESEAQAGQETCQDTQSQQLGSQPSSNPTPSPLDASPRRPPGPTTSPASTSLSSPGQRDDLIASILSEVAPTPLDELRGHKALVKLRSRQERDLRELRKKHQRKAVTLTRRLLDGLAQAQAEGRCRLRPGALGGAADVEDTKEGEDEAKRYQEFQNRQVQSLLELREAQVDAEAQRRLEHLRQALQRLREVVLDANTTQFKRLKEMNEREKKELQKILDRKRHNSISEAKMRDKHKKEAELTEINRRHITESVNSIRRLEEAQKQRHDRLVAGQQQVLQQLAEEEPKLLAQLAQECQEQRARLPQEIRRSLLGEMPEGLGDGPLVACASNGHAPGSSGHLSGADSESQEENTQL
Chain of UniProt Q15257 (Q15257 whole entry, looked up): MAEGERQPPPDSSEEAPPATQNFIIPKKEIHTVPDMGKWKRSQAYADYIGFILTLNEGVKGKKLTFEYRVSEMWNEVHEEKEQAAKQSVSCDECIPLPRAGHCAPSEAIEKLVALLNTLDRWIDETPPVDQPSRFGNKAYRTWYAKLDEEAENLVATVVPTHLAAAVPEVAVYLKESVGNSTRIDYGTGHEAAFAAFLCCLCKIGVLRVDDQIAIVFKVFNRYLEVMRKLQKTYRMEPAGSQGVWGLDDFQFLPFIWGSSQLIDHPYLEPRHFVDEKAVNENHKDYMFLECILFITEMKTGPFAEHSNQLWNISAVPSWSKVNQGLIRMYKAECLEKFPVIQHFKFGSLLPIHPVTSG
Chain of UniProt Q9Y244 (Q9Y244 whole entry, looked up): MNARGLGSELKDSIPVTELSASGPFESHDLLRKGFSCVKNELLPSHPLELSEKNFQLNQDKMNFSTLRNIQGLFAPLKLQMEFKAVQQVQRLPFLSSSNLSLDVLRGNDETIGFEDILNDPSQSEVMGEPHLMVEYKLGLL

Compound in the first assay: CNCc1ccc(-c2[nH]c3cc(F)cc4c3c2CCNC4=O)cc1 [rucaparib]
In words: log2 fold change, soluble protein after heating vs DMSO (PISA); higher = thermal stabilisation; K562 cells, 10 uM, 30 min; active = over 0.2 and 3.5 SD of the protein, either way, in both replicates (recomputed). In short, it runs like this:
(§1)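 K562 cells at 2×10^6 cells/mL were given 10 μM compound for 30 min. Aliquots then went through 3 min of heating across 48°C-58°C, were pooled, and were extracted in PBS with 0.5% NP-40 at 4°C, and the supernatant after 21,000xg for 90 min was quantified by TMTpro 16plex LC-MS/MS with channel sums equalised. Thermal stability relative to control samples, from duplicates, is given as log2 fold change.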
On to PYGB (UniProt P11216), for which the log2 fold change is -0.004.
As to PLCB3 (UniProt Q01970), the log2 fold change was -0.015.
Take POLR2M (UniProt P0CAP2): the log2 fold change was 0.05.
In the case of PEX16 isoform 2 (UniProt Q9Y5Y5), the log2 fold change is 0.042.
PTPA (UniProt A6PVN8): the log2 fold change was 0.072.
Consider PARN (UniProt O95453), for which the log2 fold change was 0.079.
On to PKM (UniProt P14618), for which the log2 fold change was -0.052.
The same measure, in the same setting: in the case of PRIM1 (UniProt P49642) it was 0.084.
For the target PCK2 (UniProt Q16822), the log2 fold change is -0.009.
Consider POLR2G (UniProt P62487), for which the log2 fold change is 0.039.
Still for that read-out and setting: in the case of PTDSS1 (UniProt P48651) it was 0.292; in that of PHKA2 (UniProt P46019), -0.063.
In the case of PISD (UniProt Q9UG56), the log2 fold change is 0.06.
Consider PIP4P1 isoform 2 (UniProt Q86T03), for which the log2 fold change was -0.026.
As to PGGT1B (UniProt P53609), the log2 fold change was -0.032.
Still for that read-out and setting: in the case of PCLAF (UniProt Q15004) it was -0.094.
The same measure, in the same setting: in the case of POLR3K (UniProt Q9Y2Y1) it was 0.089.
Same read-out and setting: to POLR2K (UniProt P53803) belongs 0.039.
For the target PCBP1 (UniProt Q15365), the log2 fold change was -0.015.
Take PCNT (UniProt O95613): the log2 fold change was -0.116.
Same read-out and setting: to PTGR2 (UniProt Q8N8N7) belongs 0.007; to PLIN2 (UniProt Q99541), -0.012.
Same read-out and setting: in the case of PDCD6 (UniProt O75340) it was -0.048; in that of PYGL (UniProt P06737), -0.028; in that of POTEI (UniProt P0CG38), -0.049.
Consider POLR1A (UniProt O95602), for which the log2 fold change is 0.064.
Turning to POMP (UniProt Q9Y244), the log2 fold change was -0.013.
For the target PPP2R5E (UniProt Q16537), the log2 fold change was -0.008.
With PSMA3 (UniProt P25788), the log2 fold change is -0.001.
The same measure, in the same setting: to PRPF3 (UniProt O43395) belongs -0.041; to PNPLA8 (UniProt Q9NP80), 0.038.
Turning to PRMT3 (UniProt O60678), the log2 fold change is 0.035.
Turning to PRIM2 (UniProt P49643), the log2 fold change was 0.001.
On to PFAS (UniProt O15067), for which the log2 fold change is 0.
Consider PARL (UniProt Q9H300), for which the log2 fold change is -0.005.
Same read-out and setting: to PDPK1 (UniProt O15530) belongs -0.056; to PTPA (UniProt Q15257), -0.045.

Compound in another assay: CNc1nc(-c2ccc3c(N)n[nH]c3c2)cc(N2C[C@@H](C(=O)NC3CCCCC3)CC[C@H]2C)n1
The description is as above. In short, it runs like this: as §1
For the target PYGB (UniProt P11216), the log2 fold change is -0.042.
Still for that read-out and setting: to PLCB3 (UniProt Q01970) belongs -0.045.
For POLR2M (UniProt P0CAP2), the log2 fold change was -0.021.
As for PEX16 isoform 2 (UniProt Q9Y5Y5), the log2 fold change was -0.04.
On the same count and under the same terms, in the case of PTPA (UniProt A6PVN8) it was -0.008.
For PARN (UniProt O95453), the log2 fold change was -0.022.
Take PKM (UniProt P14618): the log2 fold change was -0.007.
Same read-out and setting: to PRIM1 (UniProt P49642) belongs 0.051; to PCK2 (UniProt Q16822), 0.015.
The same measure, in the same setting: in the case of POLR2G (UniProt P62487) it was 0.042; in that of PTDSS1 (UniProt P48651), 0.07.
Consider PHKA2 (UniProt P46019), for which the log2 fold change is -0.009.
The same measure, in the same setting: in the case of PISD (UniProt Q9UG56) it was 0.252 (active); in that of PIP4P1 isoform 2 (UniProt Q86T03), -0.059; in that of PGGT1B (UniProt P53609), -0.017.
On the same count and under the same terms, in the case of PCLAF (UniProt Q15004) it was -0.161.
Same read-out and setting: to POLR3K (UniProt Q9Y2Y1) belongs -0.098; to POLR2K (UniProt P53803), -0.047.
PCBP1 (UniProt Q15365): the log2 fold change is 0.03.
The same measure, in the same setting: to PCNT (UniProt O95613) belongs 0.019.
Take PTGR2 (UniProt Q8N8N7): the log2 fold change is 0.136.
Regarding PLIN2 (UniProt Q99541), the log2 fold change is -0.001.
On the same count and under the same terms, in the case of PDCD6 (UniProt O75340) it was -0.153.
Same read-out and setting: to PYGL (UniProt P06737) belongs -0.065.
As to POTEI (UniProt P0CG38), the log2 fold change was -0.014.
On the same count and under the same terms, in the case of POLR1A (UniProt O95602) it was -0.089.
As for POMP (UniProt Q9Y244), the log2 fold change was -0.114.
PPP2R5E (UniProt Q16537): the log2 fold change is 0.074.
Still for that read-out and setting: in the case of PSMA3 (UniProt P25788) it was 0.02.
PRPF3 (UniProt O43395): the log2 fold change is -0.001.
In the case of PNPLA8 (UniProt Q9NP80), the log2 fold change was -0.016.
The same measure, in the same setting: to PRMT3 (UniProt O60678) belongs 0.011; to PRIM2 (UniProt P49643), 0.018; to PFAS (UniProt O15067), 0.251.
On the same count and under the same terms, in the case of PARL (UniProt Q9H300) it was -0.052; in that of PDPK1 (UniProt O15530), 0.385 (active).
The same measure, in the same setting: in the case of PTPA (UniProt Q15257) it was -0.012.
